# Compound activity as filed in PubChem BioAssay.
# A selection: hits, their analogues and other compounds. The true share with any hit is near 18%.
# TDP1 inh = TDP1 (human) enzyme inhibition; recombinant TDP1, AlphaScreen DNA substrate cleavage; Potency, µM (series often up to 130 µM), for the others: at the highest dose activity change, negative = inhibition, actives largely listed as inhibitors; 350,000 tested, 0.28% active; AID 485290; further: potency means the concentration at half of the fitted maximal effect; on the % scale 0 is the no-effect control and ±100 the full control effect; nearly all actives have a fitted effect of over 40% in size
# Target sequence (Q9NUW8 whole entry, looked up): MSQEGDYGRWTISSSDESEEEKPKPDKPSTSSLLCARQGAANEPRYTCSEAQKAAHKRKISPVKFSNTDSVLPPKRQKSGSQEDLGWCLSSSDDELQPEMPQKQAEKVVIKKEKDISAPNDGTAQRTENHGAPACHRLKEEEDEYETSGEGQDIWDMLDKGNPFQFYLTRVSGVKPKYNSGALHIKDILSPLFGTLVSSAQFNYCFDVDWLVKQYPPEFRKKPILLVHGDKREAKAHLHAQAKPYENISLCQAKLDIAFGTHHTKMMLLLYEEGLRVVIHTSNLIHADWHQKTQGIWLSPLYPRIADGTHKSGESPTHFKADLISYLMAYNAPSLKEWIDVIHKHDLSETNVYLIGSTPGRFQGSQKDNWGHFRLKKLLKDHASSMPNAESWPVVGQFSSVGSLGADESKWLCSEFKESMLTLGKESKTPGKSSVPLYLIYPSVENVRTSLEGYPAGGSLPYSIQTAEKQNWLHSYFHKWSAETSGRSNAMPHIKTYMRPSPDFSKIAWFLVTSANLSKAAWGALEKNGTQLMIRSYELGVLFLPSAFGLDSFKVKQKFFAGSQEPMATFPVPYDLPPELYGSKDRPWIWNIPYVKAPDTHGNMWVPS
#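 Recombinant E. coli-expressed Tdp1 (1 nM) preincubated with compound 15 min at RT, then 5'-biotin/3'-phosphotyrosine-FITC DNA substrate (15 nM) added for 5 min. AlphaScreen beads (10 ug/ml) added, 10 min RT; tyrosine-FITC cleavage read as signal loss.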
# DT40 TDP1 CPT = DT40-hTDP1 cell growth loss with CPT; chicken DT40 Tdp1-/-;hTDP1 cells + 20 nM CPT, ATP luminescence, 48 h; Potency, µM (highest dose often 46.2 µM), for the others: at the highest dose activity change, negative = growth inhibition, usual class: inhibitors; 420,000 tested, 12% active; further: potency means the concentration at half of the fitted maximal effect; on the % scale 0 is the no-effect control and ±100 the full control effect; nearly all actives have a fitted effect of over 55% in size
#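 Chicken DT40 Tdp1-/- cells stably complemented with human TDP1 were seeded at 400 cells/well in medium containing 20 nM camptothecin, exposed to pin-transferred compounds, and grown at 37 °C for at least 48 hr. Viability was read as ATP luminescence.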
# HepG2 tox = kills HepG2 cells in TGF-b inhibitor counter-screen; HepG2 CAGA-GFP viability, ATP luminescence, 18 h; Potency, µM (series often up to 46.1 µM), for inactives: at the highest dose activity change, negative = cytotoxicity, hits mostly cytotoxic; 410,000 tested, 0.76% active; further: potency means the concentration at half of the fitted maximal effect
#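 HepG2 CAGA-GFP cells (1000/well, DMEM with 1% FBS) received compound, then TGF-beta at 500 pg/mL final, and were incubated 18 hours at 37 degrees C. Viability was read by CellTiter-Glo luminescence. Media-only wells were set as complete cell-killing and DMSO as no toxicity.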
# IL1B secr inh = blocks inflammasome-driven IL-1 beta release | THP-1 LPS/ATP IL-1B secretion, AlphaLISA, 16 h; hits give low values | 360,000 tested, 4.7% active | AID 743279 | activity change, % at 57.5 µM; in the data active means activity change below about -50%; inconclusive means mostly about -30% to -49%; further: on the % scale 0 is the no-effect control and ±100 the full control effect
#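 THP-1 cells pretreated 1 hr with compounds (up to 57.5 uM final), then stimulated with LPS (250 ng/mL final) plus ATP (1.25 mM final); secreted IL-1B measured by AlphaLISA after 16 hr, decreased signal indicating inhibition.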
# TGFb inhibitor = TGF-b pathway inhibition. HepG2 CAGA-GFP TGF-b/SMAD3 reporter, GFP fluorescence, 18 h; TGF-beta stimulated, 500 pg/mL final. Potency, µM (series often up to 46.1 µM), without a hit: top-dose activity, negative = inhibition, actives largely listed as inhibitors. 410,000 tested, 1.2% active. AID 588855; further: potency means the concentration at half of the fitted maximal effect; on the % scale 0 is the no-effect control and ±100 the full control effect; nearly all actives have a fitted effect of over 65% in size
#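 Read-out: total well GFP (ex488/em500-530) summed from mean per-cell fluorescence. Cells: HEPG2 CAGA-GFP, 1% FBS DMEM, 18 h at 37 degrees C with 500 pg/mL final TGF-beta. Unstimulated wells served as the full-inhibition control; stimulated DMSO wells = 0%.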
# TDP1 cell noCPT = qHTS for Inhibitors of human tyrosyl-DNA phosphodiesterase 1 (TDP1): qHTS in cells in absence of CPT | DT40 Tdp1-/- hTDP1 cells, no CPT, ATP luminescence, 48 h | Potency, µM (top dose mostly 46.2 µM), without a hit: top-dose activity change, negative = growth inhibition, most hits filed as inhibitors | 420,000 tested, 15% active | AID 686978, 2013; further: potency means the concentration at half of the fitted maximal effect; on the % scale 0 is the no-effect control and ±100 the full control effect; nearly all actives have a fitted effect of over 55% in size
#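 Seeded 400 DT40-hTDP1 cells/well (vehicle DMSO, no 20 nM CPT); pinned compounds; ≥48 hr at 37 °C; CellTiter-Glo luminescence as viability measure.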
# * hit, by the source's call; ? = inconclusive; . = no result given; [ ] = remark or other dose. Unless noted, the call rests on the fitted dose curve; in most records, active means well fitted curve in the direction sought with a large enough effect; inconclusive means small, poorly fitted or top-dose-only effect, or another doubt; inactive means no such curve, though single readings can be large; an effect the other way counts as inactive or inconclusive.
SMILES,TDP1 inh,DT40 TDP1 CPT,HepG2 tox,IL1B secr inh,TGFb inhibitor,TDP1 cell noCPT
O=c1ccc(NS(=O)(=O)c2ccccc2)cn1Cc1ccc(Cl)c(Cl)c1,9.8%,-17.1%,-34.3%,17.8,?,0.4%
CC1(C)Oc2cc3oc(=O)ccc3cc2C[C@@H]1O,1.7%,23.6%,11.0%,24.3,?,-9.3%
CC(=O)c1ccc(N2CCN(C(=O)c3cc4ccc5cccnc5c4[nH]3)CC2)cc1,4.2%,14.6µM*,-0.9%,.,?,18.4µM*
O=[N+]([O-])c1ccc(NC(=S)NCCc2ccc(F)cc2)cc1,4.1%,16.4µM*,12.6µM*,-23.2,?,16.4µM*
Cc1ccc(S(=O)(=O)CC(=O)Nc2nnc(C(C)(C)C)s2)cc1,11.7%,7.3%,9.2%,10.7,16.3%,-0.5%
COCCn1c(C)cc(/C=C(\C#N)C(=O)OCC(=O)N(C)c2c(N)n(Cc3ccccc3)c(=O)[nH]c2=O)c1C,.,1.2%,2.7%,-9.8,0.0%,-20.3%
Fc1cccc(/C=N/Nc2ncnc3nc[nH]c23)c1,1.3%,-3.0%,-32.7%,-97.5*,?,-18.0%
CCOC(=O)C1(C)C(C(=O)OC)=C(c2ccc(OC)cc2)c2ccccc2N1C(=O)OC (configuration not stated),1.4%[56.1 µM],20.6µM*,-12.7%,-17.5,?,13µM*
COc1ccc(C2(CNC(=O)/C=C/c3ccco3)CCCC2)cc1OC,5.9%,?,-25.1%,4.6,-0.5%,?
CCCCSCCCNC(=O)C1CCC(CNS(=O)(=O)c2c(C)cc(C)cc2C)CC1 (configuration not stated),2.8%,14.6µM*,-6.0%,.,0.0%,18.4µM*
O=C(C1CCC1)N1CCCc2cc(S(=O)(=O)Nc3ccc(F)cc3)ccc21,1.1%,?,-4.9%,.,-25.6%,23.1µM*
CC(=O)NC12CC3CC(C1)CC(C(=O)N1CCN(S(=O)(=O)c4ccc([N+](=O)[O-])cc4)CC1)(C3)C2,.,-25.4%,2.6%,6.2,0.1%,-11.6%
COc1ccc(S(=O)(=O)Nc2ccc3c(c2)OCO3)cc1OC,8.2%,-14.5%,-0.6%,-3.2,-4.5%,-14.7%
COc1ccc(-c2csc(C(O)c3ccccc3)n2)cc1 (configuration not stated),.,?,-21.5%,12.3,-4.3%,?
Cc1cccc(C)c1OCc1cc(C(=O)N(C)Cc2nc3ccccc3[nH]2)no1,4.8%[56.1 µM],?,1.7%,-13.8,-16.9%,?
CCCCNC(=O)C(NC(=O)c1cccc(C(F)(F)F)c1)C(=O)c1ccccc1 (configuration not stated),.,-3.6%,11.2%,20.6,1.8%,-1.9%
COc1nnc(-c2ccc(N3CCCCC3)c(NC(C)=O)c2)c2ccccc12,0.9%,?,-0.9%,?,0.0%,18.4µM*
CCOC(=O)C1CCN(C(=O)c2ccc(S(=O)(=O)Nc3ccccc3Cl)cc2)CC1,2.2%,?,-4.3%,?,-9.1%,11.6µM*
Cc1ccc(N=Nc2c(N)nn3c(C)cc(C)nc23)cc1,1.8%,?,-58.4%,-9.7,-46.3%,23.1µM*
COc1cccc(NC(=O)CCS(=O)(=O)c2ccc(Br)cc2)c1,.,-7.0%,-15.8%,0.0,0.0%,-3.7%
O=C(CSc1nnc(-c2ccccc2Cl)o1)N1CCCc2ccccc21,2.5%,?,-19.9%,.,-1.9%,16.4µM*
COCC1CCCN(Cc2ccc3c(c2)CN(C(=O)c2ccc(-c4ccc(C)o4)cc2)CCO3)C1 (configuration not stated),.,11.7%[9.04 µM],.,.,.,-18.8%
CC(NC(=O)COC(=O)C1(C)CC1(Cl)Cl)c1ccccc1 (configuration not stated),0.0%,-15.0%,0.6%,7.6,0.8%,18.7%
Cc1cccc(N2CCN(C(=O)c3cc4ccc5cccnc5c4[nH]3)CC2)c1C,7.4%,23.1µM*,-3.9%,.,?,?
COP(=O)(CC(=O)c1ccccc1)CC(=O)c1ccccc1,5.4%,20.1%,6.2%,-14.4,26.7%,-0.1%
SMILES,TDP1 inh,DT40 TDP1 CPT,HepG2 tox,IL1B secr inh,TGFb inhibitor,TDP1 cell noCPT
C=CCn1c(SCC(=O)c2cccs2)nc2sc(CC)cc2c1=O,0.0%,14.6µM*,-2.4%,9.1,0.0%,16.4µM*
COc1cnc(-c2ccccn2)nc1Oc1ccc(Cl)c2ccccc12,9.9%,1.3µM*,-38.3%,-9.9,-17.4%,1.16µM*
C/C(=N\Nc1ccc2nncn2n1)c1ccc(Cl)s1,1.2%,6.5%,8.7%,35.4,12.6%,-4.9%
O=C(NC1CCCC1)c1ccc(CSc2nc3ccncc3n2Cc2cccc(F)c2)cc1,2.5%,?,-34.7%,.,?,16.4µM*
Cc1nc(NC(=O)c2ccco2)sc1C(=O)O,.,6.51µM*,5.01µM*,19.1,0.6%,10.3µM*
Cc1cc2c(cc1C)-c1nnnn1C(N1CCCCC1)C(=O)N2 (configuration not stated),.,14.6µM*,.,28.6,.,9.2µM*
COc1ccc([N+](=O)[O-])cc1NC(=O)C(C)OC(=O)C1CCC1 (configuration not stated),.,4.7%,1.2%,6.2,-13.6%,4.9%
O=C(CCNC(=O)Cn1cnc2ccccc2c1=O)NCC1COc2ccccc2O1 (configuration not stated),5.0%,?,12.6µM*,18.6,0.0%,?
